LMP1 NFkB inh: Epstein-Barr LMP1 NF-kappaB reporter inhibition; 350,000 compounds, 0.69% hits; inhibition, % at 12.5 µM; LMP1-induced NF-kappaB luciferase reporter cells, luminescence; AID 504558; in the data active = inhibition above about 41%;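 note: 0% = neutral control wells and 100% = reference inhibitor control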
LGR2 inh: blocks bursicon-induced cAMP signaling via Drosophila LGR2; HEK293 LGR2, CRE-luciferase, bursicon-stimulated, 4 h; AID 720647; 380,000 compounds, 0.35% hits; inhibition, % at 9.99 µM;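 active = drop in luminescence signal, shown as inhibition above about 50% in the replicate tests, limit read from the data, passing the limit was not always enough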;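 note: agonist challenge used bursicon conditioned medium at about half maximal strength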
TRPM1 prom inh: MITF TRPM1 promoter inhibition in SK-MEL-5 cells. 330,000 compounds, 0.83% hits. SK-MEL-5 TRPM1 promoter luciferase, 24 h. inhibition, % at 12.5 µM;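 active = mean inhibition across replicates of 60% or more, whatever share of single replicates reaches that level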
PAX8 inh HTS: inhibitors of PAX8 transcriptional activity in RMG-I cells; RMG-I TPO-luciferase reporter, SteadyGlo, 24 h; inhibition, % at 12.6 µM; 360,000 compounds, 1.2% hits; AID 652154;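 active = mean replicate inhibition at least 60% with every replicate also reaching 60%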;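 note: luciferase light reporting Pax8 driven TPO promoter activity; plate controls were median of neutral control wells for no effect and mitoxantrone controls for full effect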
Shn3 3UTR inh: inhibitors of Schnurri-3 3'UTR reporter in osteoblasts. Clone20 osteoblast Shn3 3'UTR firefly luciferase, 24 h. inhibition, % at 12.5 µM. 360,000 compounds, 0.52% hits. AID 588674;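 active = mean inhibition of at least 75% with every replicate also reaching 75%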;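 note: 0% = median of neutral control wells and 100% = pilot-screen positive control compound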
EWS-Fli block: blocks EWS/Fli oncoprotein-driven transcription | A673 NR0B1-luciferase reporter, viability-normalised | inhibition, % at 12.6 µM | 350,000 compounds, 0.67% hits;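 active = mean inhibition of at least 50% after viability correction, with every replicate also passing that limit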;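 note: firefly luciferase signal divided by Alamar Blue viability fluorescence both relative to DMSO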
Active calls of the source: *; u = inconclusive; x = not tested or not shown. Sampled rows, rich in hits. Any-hit rate of the full collection: about 2.2%.

SMILES	LMP1 NFkB inh	LGR2 inh	TRPM1 prom inh	PAX8 inh HTS	Shn3 3UTR inh	EWS-Fli block
C[C@H](CO)N1C[C@H](C)[C@H](CN(C)Cc2ccc(Oc3ccccc3)cc2)Oc2ccc(NC(=O)C3CCCCC3)cc2C1=O	x	18	x	x	x	12
CCC(=O)N(C)/C=C1\Sc2ccccc2C1=O	76*	-48	10	x	-17	x
CO[C@@H]1CN(C)C(=O)c2cc(NC(C)=O)ccc2OC[C@@H](C)N(Cc2cccc(F)c2)C[C@@H]1C	x	-2	x	2	x	4
C[C@@H]1CN([C@H](C)CO)S(=O)(=O)c2ccc(-c3ccc(C#N)cc3)cc2O[C@H]1CN(C)Cc1ccccn1	x	-6	x	65*	x	53*
C[C@H](CO)N1C[C@H](C)[C@@H](CN(C)C)Oc2cc(C3=CCCCC3)ccc2S1(=O)=O	x	4	x	x	x	18
Cc1ccc(C)c(S(=O)(=O)N2CCN(CC(=O)N3CCc4ccccc4C3)CC2)c1	57*	9	1	x	4	x
CC(=NNC(=S)N(Cc1ccccn1)Cc1ccccn1)c1cnccn1	81*	-10	80*	21	95*	6
Cc1cccnc1Nc1nc(-c2ccccn2)cs1	51*	x	39	x	28	x
COc1ccc2c3c([nH]c2c1)[C@@H](CO)NCC31CN(C(=O)C2CCCC2)C1	x	-4	x	-6	x	-10
CSc1nc2cc3c(cc2n1C(=O)c1ccc(C)cc1)OCCO3	44*	x	-5	x	-20	x
C/C=C/c1ccc([C@H]2[C@@H](CO)N3C(=O)CN(Cc4ccc(C)cc4)C[C@H]23)cc1	x	-1	x	x	x	x
C[C@H](CO)N1C[C@H](C)[C@@H](CN(C)S(=O)(=O)c2ccccc2)OCCCC[C@H](C)Oc2ccc(NS(=O)(=O)c3ccc(F)cc3)cc2C1=O	x	-13	x	41	x	1
CC(=O)Nc1ccc(NC(=O)COC(=O)c2c3c(nc4ccccc24)CCN(Cc2ccccc2)C3)cc1	0	x	-4	56	24	-17
C[C@H]1CN([C@@H](C)CO)C(=O)c2cc(-c3ccccc3F)cnc2O[C@H]1CN(C)C(=O)C1CC1	x	-24	x	x	x	-5
O=S1(=O)C=C(Sc2nnc(-c3ccccc3)o2)c2ccccc21	8	x	96*	x	98*	x
C[C@@H]1CCCCO[C@@H](CN(C)Cc2ccc(C(F)(F)F)cc2)[C@H](C)CN([C@@H](C)CO)C(=O)c2cc(NC(=O)Nc3ccccc3)ccc2O1	x	3	x	u	x	3
Cc1ccccc1-c1nc(-c2ccccn2)no1	61*	95*	74*	73*	40	83*
COc1ccc(Cn2c(O)c(C=Nc3ccccc3C(=O)O)c3ccccc3c2=O)cc1	44*	20	16	7	-1	-21
Cc1ccccc1S(=O)(=O)NCC[C@H]1CC[C@@H](NC(=O)Nc2cccc(Cl)c2)[C@H](CO)O1	x	-6	x	21	x	2
COc1cccc(S(=O)(=O)N[C@H]2CC[C@@H](CCn3cc(-c4ccccn4)nn3)O[C@H]2CO)c1	x	9	x	-18	x	3
O=C(Nc1ccc(N2CCN(C(=O)c3ccc(Cl)cc3)CC2)cc1)c1ccc([N+](=O)[O-])o1	-69	46	90*	49	98*	67*
CC(=O)Nc1sc2c(c1-c1nc3ccccc3s1)CCN(C(C)C)C2	78*	x	77*	x	81	x
CNC(=O)C[C@@H]1CC[C@@H]2[C@@H](COc3ccc(NS(=O)(=O)c4cccc(F)c4)cc3C(=O)N2C)O1	x	-10	x	-21	x	-5
COc1ccc(Nc2nc3[nH]c(=O)cc(O)c3s2)cc1	-72	17	2	27	-4	-3
COC(=O)[C@H]1[C@@H](O)[C@@]2(O)c3c(OC)cc(OC)cc3O[C@@]2(c2ccc(OC)cc2)[C@@H]1c1ccc(F)cc1	x	86*	x	98*	x	39
CC(C)(C)c1ccc(-c2noc(CCC(=O)NCc3ccco3)n2)cc1	-10	-68	83*	49	19	35
COc1ccc(C(=O)O/N=C(\N)c2ccc(OC)c(OC)c2)c(OC)c1	-13	x	-54	x	-37	x
O=C(NC1CCC1)[C@@H]1[C@@H](CO)[C@@H]2Cn3c(ccc(-c4cncnc4)c3=O)[C@@H]2N1C(=O)NC1CCCC1	x	-12	x	4	x	0
C[C@@H]1CCCCO[C@@H](CN(C)CC2CCCCC2)[C@H](C)CN([C@H](C)CO)C(=O)c2cc(NC(=O)Nc3ccc(C(F)(F)F)cc3)ccc2O1	x	10	x	-24	x	76*
S=C(NC1CC1)NC1CCCc2ccccc21 (configuration not stated)	-1	15	10	-8	-3	-26

Screens: PubChem, Broad Institute
